The entries come from a sample that favours hits as a whole.
Sm TGR block – blocks Schistosoma mansoni thioredoxin glutathione reductase. Potency, µM (series often up to 114 µM), actives largely listed as inhibitors. Q962Y6. 360,000 compounds, 3% hits. purified TGR, DTNB reduction, TNB absorbance 405 nm; also: nearly all actives have a fitted effect of over 60% in size
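First, TGR (20 nM dispensed) and NADPH were mixed with compound. Second, a 15 min room-temperature incubation followed. Third, further NADPH and then DTNB were added to start the reaction. Finally, TNB absorbance was monitored kinetically.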
TbPYK inhibitor – T. brucei pyruvate kinase inhibition | Q57TT1 | TbPYK enzyme, Kinase-Glo Plus ATP luminescence, 45 min | Potency, µM (doses to about 76.8 µM), hits mostly inhibitors | 410,000 compounds, 0.12% hits; also: nearly all actives have a fitted effect of over 50% in size
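Enzyme and substrate buffer are dispensed first and compound is pin-transferred. ADP at 130 uM final then starts the reaction, which runs 45 min at room temperature. Detection reagent is added for 10 min before luminescence is imaged.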
Giardia FBPA inh – blocks Giardia fructose-bisphosphate aldolase activity; Potency, µM (doses to about 59.6 µM), most hits filed as inhibitors; 290,000 compounds, 0.71% hits; purified Giardia FBPA; also: nearly all actives have a fitted effect of over 55% in size
Target sequence (A8B2U2 whole entry, looked up): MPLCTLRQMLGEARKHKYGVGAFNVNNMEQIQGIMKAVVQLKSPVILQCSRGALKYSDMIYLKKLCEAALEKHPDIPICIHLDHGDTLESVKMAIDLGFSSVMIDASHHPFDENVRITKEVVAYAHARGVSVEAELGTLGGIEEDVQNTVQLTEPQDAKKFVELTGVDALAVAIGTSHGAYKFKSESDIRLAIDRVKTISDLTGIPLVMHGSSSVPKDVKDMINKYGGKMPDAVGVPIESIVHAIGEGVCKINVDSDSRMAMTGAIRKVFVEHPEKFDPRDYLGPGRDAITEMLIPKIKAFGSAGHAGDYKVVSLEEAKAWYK
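Giardia FBPA (40 nM reagent) was preincubated 10 min at RT with compound (up to 57.5 uM final), then substrate plus GAPDH/TPI/NAD/arsenate coupling system with diaphorase/resazurin was added; resorufin fluorescence (525/598 nm) was read after 20 min.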
LmPK inh – blocks Leishmania mexicana pyruvate kinase activity. AID 1721. purified LmPK, Kinase-Glo ATP luminescence, 1 h. Q27686. Potency, µM (titrated, usually from 57.5 µM), usual class: inhibitors. 290,000 compounds, 0.37% hits
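In 50 mM imidazole pH 7.2 with 7 mM MgCl2, LmPK (0.1 nM) turned over PEP (0.5 mM) and ADP (0.1 mM) for 1 h at room temperature. Luciferase read-out of ATP.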
Shiga toxin inh – Shiga toxin inhibition; Vero cells, Shiga toxin protein synthesis inhibition reporter; inhibition, % at 38.7 µM; 290,000 compounds, 9.2% hits; AID 2315; in the data active = inhibition mostly above about 28%, no sharp cut-off; inactive = mostly below about 43%
Cycloheximide cs – counter-screen hit for Shiga toxin inhibitors, cycloheximide; cell reporter, cycloheximide protein synthesis inhibition counterscreen; max response, %; 300,000 compounds, 12% hits; in the data active = max response mostly above about 13%, no sharp cut-off; inactive = mostly below about 14%; also: read at 38.3 µM for the half of the compounds with a filed dose
Of the large screens only hits and unclear results are named; the others gave an inactive call. Unless noted, calls follow the shape of the dose curve; as a rule, active = well fitted curve in the direction sought with a large enough effect; inconclusive = small, poorly fitted or top-dose-only effect, or another doubt; inactive = no such curve, though single readings can be large; an effect the other way counts as inactive or inconclusive.

C/C(=N\NC(=O)c1cccc(S(=O)(=O)N2CCCC2)c1)c1cccs1	Shiga toxin inh 50, Cycloheximide cs 19
CCc1ccc(C(=O)CSc2n[nH]c(C)n2)cc1	TbPYK inhibitor inconclusive, Giardia FBPA inh inconclusive, Shiga toxin inh 111, Cycloheximide cs 44
CCOC(=O)c1ccc2nc(C)cc(Nc3ccc(OC(C)C)cc3)c2c1	none (no result: Giardia FBPA inh, LmPK inh, Shiga toxin inh, Cycloheximide cs)
Cn1cccc1C(=O)C(=O)Nc1ccccc1	TbPYK inhibitor inconclusive, LmPK inh 16µM, Shiga toxin inh 91, Cycloheximide cs 43
Cc1occc1C(=O)NC(C)C12CC3CC(CC(C3)C1)C2 (centres undefined)	Sm TGR block inconclusive
O=C(Nc1ccccc1OCc1cc(=O)n2ccccc2n1)Nc1ccccc1C(F)(F)F	none (no result: Giardia FBPA inh, LmPK inh, Shiga toxin inh, Cycloheximide cs)
Cc1cc(C)nc(Nc2nc3ccccc3s2)n1	Shiga toxin inh 59, Cycloheximide cs 39
COc1ccc(C(=O)Nc2ccc(N3CCCC3)cc2)cc1Br	Sm TGR block inconclusive
COCCNC(=S)Nc1ccc2nc(N3CCN(C)CC3)cc(C)c2c1	Sm TGR block 40µM
NC(=O)C1CCCN(C(=S)Nc2ccccc2)C1 (centres undefined)	none
C=C(C)[C@H]1CN[C@H](C(=O)O)[C@@H]1CC(=O)O	none (no result: Sm TGR block, TbPYK inhibitor, LmPK inh, Shiga toxin inh, Cycloheximide cs)
O=C(CC(=O)c1ccccc1)Nc1cccnc1Cl	Shiga toxin inh 73.3, Cycloheximide cs 44.0
O=C(CSCc1ccco1)c1cccs1	Sm TGR block inconclusive, Shiga toxin inh 82.1, Cycloheximide cs 39.3
CCC(C)NC(=O)C1CC(c2ccc(OC)cc2)=NO1 (centres undefined)	none
CCc1ccc(/C=C2\Oc3c(ccc(O)c3CN3CCN(C)CC3)C2=O)cc1	none
COc1ccccc1CC(=O)Nc1ccc2nc(C)sc2c1	Shiga toxin inh 80, Cycloheximide cs 25
NC(=O)c1c(NC(=O)c2ccc(F)cc2)sc2c1CCC2	Sm TGR block inconclusive, Shiga toxin inh 45, Cycloheximide cs 53
CC/C(=N/NC(=O)c1ccc2c(c1)OCO2)c1ccccc1O	none (no result: Sm TGR block, Giardia FBPA inh, LmPK inh, Shiga toxin inh, Cycloheximide cs)
Nc1c(Cl)ncnc1N/N=C/c1ccncc1	Sm TGR block 45µM
CC1(C)CC(=O)C2=C(C1)OC(N)=C(C#N)C2c1ccoc1 (centres undefined)	none
CC(C)c1ccc(/C=C/C(=O)CCC(=O)O)cc1	Cycloheximide cs 43
O=c1c2ccccc2nc(SCc2nc3ccccc3s2)n1Cc1ccco1	none
N#Cc1cccc(-c2cc(NCc3ccccc3)ncn2)c1	none (no result: Sm TGR block, TbPYK inhibitor, LmPK inh, Shiga toxin inh, Cycloheximide cs)
O=C(NC(CO)(CO)CO)c1coc(=O)c(Br)c1	none
O=C(/C=C/c1ccc(Br)o1)OCc1nc2ccsc2c(=O)[nH]1	Sm TGR block 45µM (no result: Giardia FBPA inh, LmPK inh, Shiga toxin inh, Cycloheximide cs)
COc1ccccc1CNC(=O)C(CC(C)C)N1Cc2ccccc2C1=O (centres undefined)	none (no result: Giardia FBPA inh, LmPK inh, Shiga toxin inh, Cycloheximide cs)
COc1ccc(CCNC(=O)c2nc(SCc3ccc(F)cc3)ncc2Cl)cc1OC	none (no result: Giardia FBPA inh, LmPK inh, Shiga toxin inh, Cycloheximide cs)
COc1ccc2c(c1)CC/C(=C\Nc1ccc3c(c1)OCO3)C2=O	Sm TGR block 6.3µM, Giardia FBPA inh 7.9µM, Cycloheximide cs 77
CC(NCCC1(Cc2ccccc2Cl)CCOC(C)(C)C1)c1cccs1 (centres undefined)	none
O=C(CCS(=O)(=O)c1ccc(Br)cc1)Nc1ccccn1	Sm TGR block 3.2µM
CCCc1nc2sc3ccccc3c(=O)c2c(=O)n1Cc1ccccc1	none (no result: Sm TGR block, Giardia FBPA inh, LmPK inh, Shiga toxin inh, Cycloheximide cs)
Cc1ccc(NC(=O)C2(c3ccccc3)CC2(Cl)Cl)cc1C (centres undefined)	Shiga toxin inh 128.2, Cycloheximide cs 66.2
N#Cc1nc(-c2ccco2)oc1N1CCCC1	none
Cc1ccc(-c2noc(C3CC(=O)N(c4ccc5c(c4)OCCO5)C3)n2)cc1 (centres undefined)	none (no result: Giardia FBPA inh, LmPK inh, Shiga toxin inh, Cycloheximide cs)
CC(=O)Oc1ccc(N2C(=O)C3C4C=CC(C5CC45)C3C2=O)cc1[N+](=O)[O-] (centres undefined)	Sm TGR block 10µM
CCOC(=O)C1=C(N)OC(CCl)=C(C#N)C1c1ccsc1 (centres undefined)	Sm TGR block 13µM
O=C1NC[C@@H](CCCCN2C[C@H](Cc3ccc(O)cc3)N(Cc3ccccc3)C(=O)C2=O)N(CCC2CCCCC2)C1=O	none (no result: Sm TGR block, Giardia FBPA inh, LmPK inh, Shiga toxin inh, Cycloheximide cs)
Cc1cccc(NC(=O)CN2C(=O)N/C(=C/c3cc(C)n(C)c3C)C2=O)c1	Sm TGR block 25.1µM

Bioassay records (PubChem BioAssay)
